# According to the supplement of paper PMC8007513:
# Structures can show the parent of a compound that is named as a salt. ± gives the standard error. Among all 1,300 compounds or so, about 75 (6%) showed an effect of 50% or more. This is one part of a sample in which strong results are shown more often than they occur.
# Test system: Trichoderma virens ATCC 9645
# Experiment: growth yield (OD600) relative to untreated control; higher = less growth inhibition
# Conditions: compound concentration: 100 uM
# How it was run: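 Trichoderma virens ATCC 9645 spores from 7-day potato dextrose agar plates were suspended in potato dextrose broth at 15,000 spores ml^−1. Aliquots of 100 μl with library compounds at 100 μM final, with or without a co-applied biocide at 200 ng ml^−1, were grown in 96-well plates at 30 °C. OD600 was read at 40 h and 72 h on a BioTek EL800. Growth is expressed relative to the control without either agent, as means of duplicate screens.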
SMILES,growth yield (40 h) [%],growth yield (72 h) [%]
COc1cccc(C2(O)CCCCC2CN(C)C)c1 (stereo not given) [Tramadol hydrochloride],101 ± 1.3,99.8 ± 2.1
Oc1cc(Cl)ccc1Oc1ccc(Cl)cc1Cl [Triclosan],6.99 ± 4.1,3.25 ± 0.1
O=C([O-])c1ccccc1-c1c2cc(Br)c(=O)cc-2oc2[c]([Hg+])c([O-])c(Br)cc12.[Na+].[Na+].[OH-] [Merbromin],2.54 ± 0.95,2.2 ± 0.94
O=C(CCCN1CCC(n2c(=O)[nH]c3ccccc32)CC1)c1ccc(F)cc1 [Benperidol],102 ± 5.2,99.9 ± 7.2
CCC(=O)O[C@@](Cc1ccccc1)(c1ccccc1)[C@@H](C)CN(C)C [Levopropoxyphene napsylate],106 ± 2.9,103 ± 3.4
CN[C@@H]1[C@@H](O)[C@@H](O[C@@H]2[C@@H](O)[C@H](O[C@H]3O[C@H](CN)CC[C@H]3N)[C@@H](N)C[C@H]2N)OC[C@]1(C)O.CN[C@@H]1[C@@H](O)[C@@H](O[C@@H]2[C@@H](O)[C@H](O[C@H]3O[C@H]([C@@H](C)N)CC[C@H]3N)[C@@H](N)C[C@H]2N)OC[C@]1(C)O.CN[C@@H]1[C@@H](O)[C@@H](O[C@@H]2[C@@H](O)[C@H](O[C@H]3O[C@H]([C@@H](C)NC)CC[C@H]3N)[C@@H](N)C[C@H]2N)OC[C@]1(C)O [Gentamicine sulfate],101,97.3
CC[C@H](C)[C@H]1O[C@]2(C=C[C@@H]1C)C[C@@H]1C[C@@H](C/C=C(\C)[C@@H](O[C@H]3C[C@H](OC)[C@@H](O[C@H]4C[C@H](OC)[C@@H](O)[C@H](C)O4)[C@H](C)O3)[C@@H](C)/C=C/C=C3\CO[C@@H]4[C@H](O)C(C)=C[C@@H](C(=O)O1)[C@]34O)O2.CO[C@H]1C[C@H](O[C@H]2[C@H](C)O[C@@H](O[C@@H]3/C(C)=C/C[C@@H]4C[C@@H](C[C@]5(C=C[C@H](C)[C@@H](C(C)C)O5)O4)OC(=O)[C@@H]4C=C(C)[C@@H](O)[C@H]5OC/C(=C\C=C\[C@@H]3C)[C@]54O)C[C@@H]2OC)O[C@@H](C)[C@@H]1O [Avermectin B1],107 ± 5.6,105 ± 2.3
CCCCCC[C@H]1C(=O)O[C@H](C)[C@H](NC(=O)c2cccc(NC=O)c2O)C(=O)O[C@@H](C)[C@@H]1OC(=O)CC(C)C [Antimycin A],27.5 ± 1.1,49.6 ± 2.6
"CNCC(O)c1ccc(O)cc1 (racemic) [(+,-)-Synephrine]",105 ± 4.3,100 ± 2.3
C=CCC1(CC(C)C)C(=O)NC(=O)NC1=O [Butalbital],98.2,96.5
CCCC(C)C1(CC)C(=O)NC(=O)NC1=O (stereo not given) [Pentobarbital],101.3 ± 0.95,102 ± 1.7
NC(=O)OCCCc1ccccc1 [Phenprobamate],104 ± 6.3,101 ± 4.6
C#CCN(C)[C@H](C)Cc1ccccc1 [Selegiline hydrochloride],102 ± 1.4,104 ± 5
C[C@@H]1C[C@@H]([C@H](O)CC2CC(=O)NC(=O)C2)C(=O)[C@@H](C)C1 [Cycloheximide],46.7 ± 7.3,75.5 ± 5.5
CCNCC(O)c1cccc(O)c1 (stereo not given) [Etilefrine hydrochloride],105 ± 3,103.1 ± 0.94
"CC(=O)OCC1=C(C(=O)O)N2C(=O)[C@@H](N)[C@H]2SC1 [Cephalosporanic acid, 7-amino]",105 ± 5.7,107 ± 6.2
CCN(CC)C(C)C(=O)c1ccccc1 (stereo not given) [Amfepramone hydrochloride],102 ± 3,99 ± 3.1
CC1OC(OC2/C=C/C=C/C=C/C=C/CC/C=C/C=C/[C@H](C)[C@@H](O)[C@@H](C)[C@H](C)OC(=O)CC(O)CC(O)CC(O)CCC(O)C(O)C[C@]3(O)CC(O)C(C(=O)O)C(C2)O3)C(O)C(N)C1O (stereo not given in full) [Nystatine],97.4 ± 5.6,107.3 ± 0.94
"NCC(CC(=O)O)c1ccc(Cl)cc1 (racemic) [Baclofen (R,S)]",105 ± 4.1,105 ± 4.7
C[C@]12C/C(=C/O)C(=O)C[C@@H]1CC[C@@H]1[C@@H]2CC[C@@]2(C)[C@H]1CC[C@]2(C)O [Oxymetholone],96.9 ± 9.2,91.5 ± 4.8
